Mac1 fbg enh: CD11b/CD18-fibrinogen binding enhancement | 93,000 tested, 0.07% active | K562 CD11b/CD18 adhesion to fibrinogen, ATPlite luminescence | activation, % at 10 µM | P05107+P11215;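 active means 10 µM primary screen giving 50% or more activity, confirmed by 40% or more on retest at that dose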
CYP2C19 inh: inhibitors of human CYP2C19; P33261; CYP2C19 Supersomes, luciferin-H EGE luminescence, 30 min; inhibition, % at 5 µM; 96,000 tested, 21% active;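 active means CYP2C19 inhibition above a set limit at 5 µM in the primary screen, cut at about 50% in these data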;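 further: plate controls were negative control wells for no effect and 2.5 mM tranylcypromine positive control for full effect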
Target sequence (P33261 whole entry, looked up): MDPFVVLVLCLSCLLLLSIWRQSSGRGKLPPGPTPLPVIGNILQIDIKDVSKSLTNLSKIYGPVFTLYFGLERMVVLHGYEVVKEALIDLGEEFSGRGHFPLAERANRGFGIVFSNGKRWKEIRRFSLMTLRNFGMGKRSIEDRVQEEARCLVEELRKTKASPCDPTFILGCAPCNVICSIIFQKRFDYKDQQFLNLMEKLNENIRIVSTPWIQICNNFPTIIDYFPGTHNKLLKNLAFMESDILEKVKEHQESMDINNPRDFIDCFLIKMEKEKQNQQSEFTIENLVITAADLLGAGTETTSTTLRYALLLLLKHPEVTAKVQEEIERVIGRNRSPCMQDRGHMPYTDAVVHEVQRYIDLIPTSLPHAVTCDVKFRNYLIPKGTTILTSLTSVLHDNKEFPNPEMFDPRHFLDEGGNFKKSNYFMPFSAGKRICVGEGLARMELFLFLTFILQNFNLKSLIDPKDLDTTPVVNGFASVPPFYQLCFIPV
CYP2C9 act: activators of human CYP2C9 | activation factor at 5 µM | recombinant CYP2C9, luciferin-H conversion, luminescence; active compounds read high; factor 1 = untreated enzyme, 0 = blocked | 96,000 tested, 1.4% active;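 active means activation factor of 2 or more for CYP2C9 at a 5 µM dose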;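 further: 0 = sulfaphenazole-blocked wells and 1 = vehicle-only wells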
Mac1 fbg inh: inhibitors of human CD11b/CD18 binding to fibrinogen. P05107+P11215. K562 CD11b/CD18 adhesion to fibrinogen, ATPlite luminescence; Mn2+ added to activate the integrin. inhibition, % at 10 µM. 93,000 tested, 0.54% active. AID 1497;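 active means primary inhibition of 50% or more at 10 µM, then 40% or more on retest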
CYP2C9 inh: inhibitors of human CYP2C9; P11712; CYP2C9 Supersomes, luciferin-H conversion, luminescence; inhibition, % at 5 µM; 96,000 tested, 20% active;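 active means blocking of liver enzyme CYP2C9 beyond about 50% at 5 µM, limit read from the data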
CYP2C19 activ: increases human CYP2C19 enzyme activity; recombinant CYP2C19, luciferin-H EGE luminescence; active compounds read high; 0 = fully inhibited enzyme, 1 = untreated enzyme; P33261; 96,000 tested, under 10 active; activation factor at 5 µM;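 active means activation factor of at least 2 at 5 µM in the primary screen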;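 further: 0 = wells with 2.5 mM tranylcypromine and 1 = vehicle-only wells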
The depositor's hits bear a star; . = not tested or not shown. This is a sample that favours compounds with a hit; in the whole collection about 28% have one here.

SMILES	Mac1 fbg enh	CYP2C19 inh	CYP2C9 act	Mac1 fbg inh	CYP2C9 inh	CYP2C19 activ
CC(=O)N(Cc1ccccc1)c1ncc2c(n1)c(=O)c(C#N)c1ccccn12	3.0	-6.7	1.3	-1.4	-26.6	1.1
O=C(CCNS(=O)(=O)c1cccc2nonc12)NCCc1ccc(Cl)cc1	0.5	73.9*	1.9	0.1	-92.4	0.3
O=C(COC(=O)c1cccnc1Nc1ccccc1F)NCCN1C(=O)CSC1=O	-5.8	84.2*	0.8	-1.7	16.7	0.2
Cc1ccccc1Cn1cc(NC(=O)CSc2nc3c(c(C(F)(F)F)n2)CCc2ccccc2-3)cn1	.	29.5	0.2	.	80.7*	0.7
C=CCn1c(SCC(=O)NCCOC)nnc1-c1cc2c(s1)CCC(CC)C2 (stereo not drawn)	4.8	.	.	20.9	.	.
COc1ccc(/C=C/C(=O)c2ccc(O)cc2)cc1COc1ccc(F)cc1	-2.3	-0.4	0.9	7.5	5.5	1
COC(=O)c1ccccc1NC(=O)C1CC(=O)N(c2ccc(C)cc2)C1 (stereo not drawn)	-0.7	28.6	0.4	14.1	56.6*	0.7
Oc1ccccc1C1=Nc2nc3ccccc3n2C(c2ccccc2)C1 (stereo not drawn)	-5.4	92.4*	0	8.3	98.7*	0.1
Cc1ccc(OCc2nnc(SCc3cc(=O)[nH]c4ccccc34)n2-c2ccccc2)cc1	-2.4	.	.	-18.6	.	.
CC(C)(C)n1nc2c(c1NC(=O)COc1ccc3ccccc3c1)CS(=O)C2 (stereo not drawn)	4.3	34.7	0.9	-2.3	10.5	0.7
CN(C1CCCCC1)S(=O)(=O)Cc1ccccc1	2.0	53.9*	0.8	3.3	16.1	0.5
COC(=O)C(C)Sc1nnc2n(-c3cccc(C)c3)c(=O)c3c4c(sc3n12)CCCC4 (stereo not drawn)	2.0	-13.7	1.1	-24.2	-12.9	1.1
CNS(=O)(=O)c1cccc(C(=O)OCc2cc(Cl)cc3c2OCOC3)c1	-1.5	77.5*	1.9	14.4	-92.2	0.2
Oc1cccc(-c2nc3ccc4ccccc4c3c3c2CCC3)c1	0.1	20.3	0.6	18.9	37.1	0.8
COc1ccc(C2Oc3ccccc3C3=C2C(c2cccs2)n2ncnc2N3)cc1 (stereo not drawn)	7.5	22.0	0.3	10.5	67.4*	0.8
CN(CC(=O)NC1CCCCC1)S(=O)(=O)c1ccc(Cl)cc1	1.5	6.2	1	11.1	3.9	0.9
O=C(NCc1cccs1)C1CCCN(c2nc3ccccc3o2)C1 (stereo not drawn)	.	39.0	0.9	.	12.8	0.6
Cc1ccc(S(=O)(=O)n2cc(-c3ccccc3)c(N)n2)cc1	-2.6	52.2*	0.1	-3.0	89.8*	0.5
COCCCNc1nc(-c2ccncc2)nc2ccccc12	5.1	78.4*	0.3	-11.0	70.6*	0.2
Cc1noc(C)c1CSc1nnc(-c2ccccc2)n1Cc1ccco1	0.5	50.4*	0.5	5.0	53.8*	0.5
COc1ccc(NC(=O)CNS(=O)(=O)c2cccs2)cc1	-1.0	53.3*	0.6	-24.4	40.1	0.5
Cc1ccc(NC(=O)c2ccc(CSc3nnc(C)s3)cc2)c(C)c1	.	35.1	1.4	.	-39.8	0.6
Cc1c(C(=O)N2CCc3ccccc3C2)sc2nc(-c3ccccc3)cn12	-5.1	58.8*	0.5	9.5	53.0*	0.4
Cc1cccc(N2CCN(C(=O)c3ccc(NC(=O)C4CCCO4)cc3)CC2C)c1 (stereo not drawn)	8.3	-5.0	0.5	-12.2	45.2	1.1
N#Cc1c(-c2ccccc2)cc(-c2ccco2)c(C#N)c1N	79.8	31.2	0.8	1.0	23.6	0.7
SMILES	Mac1 fbg enh	CYP2C19 inh	CYP2C9 act	Mac1 fbg inh	CYP2C9 inh	CYP2C19 activ
Cc1nnc(NC(=O)CSc2nc3c(c(=O)n2CCc2ccccc2)SC(C)C3)s1 (stereo not drawn)	9.5	1.3	0.9	5.7	7.6	1
O=C(c1ccco1)N1CCN(C(c2ccccc2F)c2nnnn2Cc2cccs2)CC1 (stereo not drawn)	-3.6	8.4	0.9	-8.2	14.0	0.9
CCOC(=O)c1cc(C#N)c(SCC(=O)c2cc(C#N)c(SC)nc2C)nc1C	1.8	45.2	0	20.9	98.6*	0.5
CC1CC(=O)N(Cc2ccccc2)c2ccccc2N1C=O (stereo not drawn)	-7.1	9.7	0.9	-4.1	8.8	0.9
O=C1CC(N2CCCc3ccccc32)C(=O)N1c1ccccc1 (stereo not drawn)	-3.7	16.4	1	-7.2	-0.6	0.8
CCCCc1c(O)nc(SCC(=O)N2CCOCC2)n(-c2ccccc2C)c1=O	6.2	-8.7	1.1	6.6	-12.9	1.1
CNc1c([N+](=O)[O-])cnn1-c1ccc(C)cc1	-0.8	15.6	0.8	-2.7	20.3	0.8
O=C(Cc1cccs1)NCCn1ccc2ccccc21	-4.3	73.1*	0.8	-59.5	17.9	0.3
O=C(NC1CC1)c1sccc1-n1cccc1	-0.1	15.4	0.5	-16.8	46.8	0.8
C=CCn1c(COc2ccccc2F)nnc1SCC(=O)c1c[nH]c2ccccc12	0.9	.	.	5.4	.	.
COc1ccc(COC(=O)c2ccc(N3CCCC3=O)cc2)cc1F	-2.1	45.3	0.4	-30.9	60.9*	0.5
Cc1cccc(C)c1NC(=O)COc1cccc(/C=N/NC(=O)C(=O)NCc2ccccc2)c1	.	3.4	1	.	3.0	1
COc1ccc(CCNc2oc(COc3ccc(Br)cc3)nc2C#N)cc1OC	7.4	33.8	0.5	-2.2	51.1*	0.7
COc1ccccc1NC(=S)N(CCc1c(C)[nH]c2ccccc12)Cc1cccs1	15.9	58.2*	0.6	-5.0	36.1	0.4
COc1ccc(C2(CNC(=O)c3ccc(OCC(C)C)cc3)CCOCC2)cc1	-2.0	.	.	-10.5	.	.
CC/C(O)=C1\C(=O)CC(c2ccccc2)CC1=NCCC(=O)O (stereo not drawn)	3.8	.	.	-7.6	.	.
Cc1ccc(-c2noc(CCC(=O)NCc3ccc4c(c3)OCO4)n2)cc1	-3.8	8.5	0.9	-25.7	9.2	0.9
CC(C)Oc1cccc(C(=O)NC(=S)N2CCN(c3ccc(C(F)(F)F)cc3[N+](=O)[O-])CC2)c1	-3.1	32.1	0.4	14.4	62.5*	0.7
COn1c(SCc2cccnc2)nc2ccccc2c1=O	-1.7	39.4	0.7	-16.2	28.3	0.6
CCOc1ccc(N(CC(=O)NCC2CCCO2)S(=O)(=O)c2ccc(Cl)cc2)cc1 (stereo not drawn)	-2.2	87.9*	0.6	-47.4	44.6	0.1
CCCCn1nnc(NC(=S)NC(=O)c2ccc(-c3cccc(Cl)c3Cl)o2)n1	2.6	.	.	32.1	.	.
COc1cc(C2c3c(-c4ccccc4)n[nH]c3C(=O)N2c2ccccc2)ccc1O (stereo not drawn)	2.6	76.9*	0.1	-2.7	91.9*	0.2
Cc1ccc2cc(CN(Cc3cccs3)Cc3nnnn3CC3CCCO3)c(=O)[nH]c2c1C (stereo not drawn)	4.8	55.6*	0.8	15.1	15.5	0.4
